Source: PubChem (National Center for Advancing Translational Sciences (NCATS))
MCF10A rereplic = inducers of DNA re-replication in MCF 10A breast cells | MCF 10A DNA re-replication, Hoechst nuclear intensity, 48 h | Potency, µM (highest dose often 46.1 µM), without a hit: top-dose activity, positive = re-replication, most hits filed as activators | hit rate 2.9% among 350,000 | AID 624296; note: % of control where 0% means no effect; nearly all actives have a fitted effect of over 50% in size
KB-3-1 cytotox = KB-3-1 parental cell cytotoxicity; KB-3-1 viability, CellTiter-Glo ATP luminescence, 72 h; Potency, µM (series often up to 46.1 µM), hits mostly cytotoxic; hit rate 1.4% among 400,000; AID 1347075; note: % is set by controls: 0 for no effect and ±100 for the full control effect; nearly all actives have a fitted effect of over 60% in size
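Here the drug-naive KB-3-1 line serves as comparator for MDR sub-line selectivity; cells received compound titrations, 72 h at 37 °C, then CellTiter-Glo readout.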
KB-V1 MDR tox = kills drug-selected multidrug resistant KB-V1 cells; KB-V1 MDR cells viability, CellTiter-Glo, 72 h; Potency, µM (highest dose often 46.1 µM), most hits filed as cytotoxic; hit rate 3.4% among 400,000; note: % is set by controls: 0 for no effect and ±100 for the full control effect; nearly all actives have a fitted effect of over 60% in size
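Cells of the MDR subline KB-V1 are plated, dosed with compound at multiple concentrations, and incubated 72 h at 37 degrees C; CellTiter-Glo is then added and luminescence read after 10 min.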
ELG1 DNA repair = blocks ELG1-dependent DNA repair in HEK293T cells. HEK293T ELG1-luciferase reporter, luminescence, 16 h; DNA damage induced by 5-fluorouridine. Potency, µM (highest dose often 46.1 µM), inactives show at the highest dose activity change, negative = inhibition, most hits filed as inhibitors. hit rate 2.3% among 330,000. AID 504467; note: % is set by controls: 0 for no effect and ±100 for the full control effect; nearly all actives have a fitted effect of over 55% in size
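Step one: seed 2,000 cells per well. Step two: pin-transfer compound or DMSO alongside 5-fluorouridine. Step three: incubate 16 hr, 37 °C, 5% CO2. Step four: add ONE-Glo, wait 30 min, read luminescence.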
SW480 rereplic = DNA re-replication induction in SW480 cells; SW480 DNA re-replication, Hoechst DNA content imaging, 48 h; Potency, µM (titrated, usually from 46.1 µM), for the others: at the top dose re-replication activation, hits mostly activators; hit rate 1.8% among 340,000; AID 624297; note: % of control where 0% means no effect; nearly all actives have a fitted effect of over 55% in size
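First, 250 cells per well were seeded. Next, compound or vehicle (23 nL) was pinned in, plates sat 48 hr at 37 C. Finally Hoechst was added for 40 min before fluorescence scanning.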
Numbers without * were called inactive; i = inactive; ? = inconclusive; / = no result shown; ! = not confirmed by another sample; [ ] = remark or other dose. A selection: hits, their analogues and other compounds. The true share with any hit is near 8.2%. Calls come from the whole dose curve; as a rule, active = well fitted curve in the direction sought with a large enough effect; inconclusive = small, poorly fitted or top-dose-only effect, or another doubt; inactive = no such curve, though single readings can be large; an effect the other way counts as inactive or inconclusive. Potency is the fitted concentration of half-maximal effect.

SMILES | MCF10A rereplic | KB-3-1 cytotox | KB-V1 MDR tox | ELG1 DNA repair | SW480 rereplic
CCC(=O)Nc1ccc(NC(=O)c2ccco2)c(OC)c1 | 10.3%[9.22 µM] | i | i | ? | -4.0%
CCCCCCCCCCS(=O)(=O)N/N=C/c1ccc(O)cc1 | 0.8% | i | i | 6.3% | -2.9%
COc1ccc(/C=N/OCC(=O)N2CC3(C)CC2CC(C)(C)C3)cc1OC (centres undefined) | -2.0% | i | 16.4µM* | -15.4% | -4.6%
COC(=O)C1NN=C(C(=O)c2ccccc2)C1c1ccccc1 (centres undefined) | -70.5% | i | 14.6µM* | -7.4% | -151.2%
COc1cc2sc3ccc(-c4ccc(CN5CCOCC5)cc4)cc3c(=O)c2cc1OC | 6.51µM* | ? | 13µM* | ? | 22.5%
Cc1c(/C=N/NC(=O)c2cccnc2)c2ccccn2c1C(=O)c1ccc(F)cc1 | / | / | / | 18.4µM* | /
CCOc1ncccc1C(=O)N1CCN(c2cccc(C)c2C)CC1 | ? | 1.03µM* | ? | -17.6% | 0.731µM*
CC(C)(C)NC(=O)COc1ccc(CNCc2ccccn2)cc1 | 16.4µM* | i | i | 10.5% | -2.0%
Cc1cc(OCCn2cc(C(=O)c3ccco3)c3ccccc32)ccc1Cl | / | i | i | / | /
O=C1CC2(CCCCC2)CC(=O)N1CCc1ccccc1 | 11.8% | i | i | / | 1.2%
CCc1ccc(Nc2ccc3nonc3c2[N+](=O)[O-])cc1 | -1.0% | i | i | / | -92.6%
Cc1c(NC(=O)c2cc(Br)ccc2Cl)cccc1-n1cnnn1 | 7.7% | i | i | -14.9% | -24.6%
Cn1cnc([N+](=O)[O-])c1Sc1ccc(Br)cc1 | 6.51µM* | i | i | 5.2% | ?
Cc1[nH]c(=O)[nH]c(=O)c1S(=O)(=O)Nc1ccc(F)c([N+](=O)[O-])c1 | -6.9% | i | i | -0.2% | -6.4%
O=C(O)CCc1ccc(-c2ccccc2)n1NC(=O)c1cccs1 | -15.1% | i | i | 15.1% | 23.1µM*
Cc1cc2c(cc1S(=O)(=O)CCC(=O)N1CCC(C)CC1)OCC(=O)N2 | / | i | i | / | /
CCNC(=O)NC(=O)CSc1ccc(S(=O)(=O)N2CCOCC2)cn1 | 2.7% | i | ? | -2.0% | ?
Cc1ccc(S(=O)(=O)N2CCN(c3nc(-c4cccs4)nc4ccccc34)CC2)cc1 | / | i | i | / | /
O=C(CSc1nc(-c2cccs2)cc(C(F)(F)F)n1)Nc1cc(OCC(F)(F)C(F)F)cc([N+](=O)[O-])c1 | ? | ? | 16.4µM* | ? | ?
CC1CCCCN1CCCNC(=O)c1sc2ncccc2c1-n1cccc1 (centres undefined) | / | i | i | / | /
COc1ccc(-c2oc3ccc(-c4ccc5c(c4)OCO5)cc3c2-c2ccc(OC)nc2)cc1 | -9.7% | i | ? | / | -8.3%
CCCCc1ccc(C(=O)COC(=O)c2ccc3nc(C)c(C)nc3c2)cc1 | / | ? | i | / | /
CCOC(=O)c1cc([N+](=O)[O-])sc1NC(=O)c1ccc(S(=O)(=O)N2CC3(C)CC2CC(C)(C)C3)cc1 (centres undefined) | ? | 4.61µM* | ? | ? | ?
COc1ccc(-c2n[nH]nc2C2=CC(=O)CC(C)(C)C2)cc1 | / | ? | i | / | /
COCc1cc(=O)n2c([nH]c3ccccc32)c1C#N | -2.0% | i | ? | ? | -8.5%
SMILES | MCF10A rereplic | KB-3-1 cytotox | KB-V1 MDR tox | ELG1 DNA repair | SW480 rereplic
COc1ccc2c(c1O)-c1ccccc1CCN(C)C2 | -10.1% | i | i | ? | -34.2%
CCN(CC)S(=O)(=O)c1cc(NC(=O)CNc2cccc(S(=O)(=O)N3CCCC3)c2)ccc1C | 26.1% | 2.91µM* | 20.6µM* | ? | -1.6%
COc1ccc(-c2nc(N)ncc2-c2ccccc2)c(O)c1 | 1.5% | i | ? | 23.9% | -1.2%
O=C(Oc1cccc2cccnc12)c1ccc(Br)o1 | -4.4% | i | i | -1.5% | -1.6%
CC(C)(C)NC(=O)C(c1ccncc1)N(Cc1ccco1)C(=O)c1ccc(-c2ccccc2)[nH]1 (centres undefined) | 20.6µM* | i | ? | ? | ?
O=C(N/N=C/C1=Cc2ccccc2OC1)c1ccncc1 | ? | i | i | 23.8% | 18.4µM*
O=C(CNc1cccc(S(=O)(=O)N2CCCC2)c1)Nc1cccc(C(F)(F)F)c1 | 1.7% | i | i | 9.2µM* | -1.9%
Cc1ccn2cc(-c3ccc(NS(=O)(=O)c4ccccc4)cc3)nc2c1 | ? | i | 16.4µM* | 6.4% | -44.5%
COc1ccc(CNC(=O)C2CCCN(S(=O)(=O)c3c(C)noc3/C=C/N(C)C)C2)cc1 (centres undefined) | ? | i | i | 16.2% | -9.1%
CCn1cc(C(=O)N[C@H](C(=O)NCCN2CCOCC2)C(C)C)c(=O)c2cc3c(cc21)OCO3 | 3.2% | i | ? | ? | -3.4%
O=C(Nc1ccc2ccccc2c1)N1CCCN(CCOc2ccccc2)CC1 | 8.5% | ? | 14.6µM* | ? | -20.3%
O=C(Nc1ccc2c(c1)OCO2)C(=O)c1c[nH]c2ccccc12 | 16.0% | 6.51µM* | i | ? | 1.8%
N[C@@H](Cc1cc(I)c(Oc2ccc(O)c(I)c2)c(I)c1)C(=O)O | 20.6µM*! | ? | i | -0.4% | -7.5%
Cc1cnc(C(=O)OCC(=O)Nc2ccc(Br)c(C)c2)cn1 | 15.7% | i | i | 6.2% | 1.9%
Cc1ccccc1NC(=O)N1CCCC(c2nc(-c3ccc(C(C)C)cc3)no2)C1 (centres undefined) | 14.6µM* | 18.4µM* | i | ? | 2.4%
Cc1ccn2cc(-c3cccc(NS(C)(=O)=O)c3)nc2c1 | -13.2% | i | i | ? | -0.4%
CC[C@H](c1ccc(O)cc1)[C@@H](CC)c1ccc(O)cc1 | 11.4µM* | / | / | / | 1.5%[20.6 µM]
COc1ccc(S(=O)(=O)N2CCOCC2)cc1NC(=O)Cc1ccc2c(c1)OCCO2 | -6.0% | i | 18.4µM* | 4.3% | -2.3%
COc1ccc(C2C=C(C34CC5CC(CC(C5)C3)C4)NC(=S)N2)cc1OC (centres undefined) | 10.0% | i | 18.4µM* | ? | ?
CN(Cc1ccccc1)S(=O)(=O)c1ccc(NC(=S)NC(=O)C2CCCCC2)cc1 | 23.1µM* | ? | ? | ? | ?
CCOC(=O)C1=C(CSc2nc3c(cc2C#N)CN(C)CC3)OC(N)=C(C#N)C1c1ccncc1 (centres undefined) | ? | i | i | -5.9% | ?
COc1ccc(Cn2c(CCC(=O)Nc3ccc(CC#N)cc3)nc3cccnc32)cc1 | 15.6% | i | 2.59µM* | 5.4% | 10.7%
CCOC(=O)N1CCN(C(=O)COc2cccc3c2CCN(Cc2cccc(C)c2)C3=O)CC1 | 10.2% | i | 18.4µM* | 20.6µM* | 1.6%
CC1CCc2c(sc3nc(C(C)(C)C)nc(N4CCN(C(=O)CCl)CC4)c23)C1 (centres undefined) | 14.6µM* | ? | ? | ? | 5.17µM*
CCN1CCN(Cc2cc(=O)oc3ccc(Cl)cc23)CC1 | -3.6% | i | i | -3.4% | -1.1%
O=C(O)COc1nn(Cc2ccccc2)c2ccccc12 | -0.2% | / | / | / | -3.1%
Cc1ccc(-n2c(-c3ccccc3)n[nH]c2=S)c(C)c1 | 0.651µM* | i | i | 1.5% | ?
